The structures appear in SMILES notation. A number with no mark means an inactive call. Inconclusive results are not listed. Active and inactive are the calls of the source. Calls follow the shape of the full dose curve.
% is scaled to controls: 0 for no effect and ±100 for the full control effect; potency is read from the fitted curve at half-maximal effect.

Acetylcholinesterase (Homo sapiens), sequence (P22303 whole entry, looked up): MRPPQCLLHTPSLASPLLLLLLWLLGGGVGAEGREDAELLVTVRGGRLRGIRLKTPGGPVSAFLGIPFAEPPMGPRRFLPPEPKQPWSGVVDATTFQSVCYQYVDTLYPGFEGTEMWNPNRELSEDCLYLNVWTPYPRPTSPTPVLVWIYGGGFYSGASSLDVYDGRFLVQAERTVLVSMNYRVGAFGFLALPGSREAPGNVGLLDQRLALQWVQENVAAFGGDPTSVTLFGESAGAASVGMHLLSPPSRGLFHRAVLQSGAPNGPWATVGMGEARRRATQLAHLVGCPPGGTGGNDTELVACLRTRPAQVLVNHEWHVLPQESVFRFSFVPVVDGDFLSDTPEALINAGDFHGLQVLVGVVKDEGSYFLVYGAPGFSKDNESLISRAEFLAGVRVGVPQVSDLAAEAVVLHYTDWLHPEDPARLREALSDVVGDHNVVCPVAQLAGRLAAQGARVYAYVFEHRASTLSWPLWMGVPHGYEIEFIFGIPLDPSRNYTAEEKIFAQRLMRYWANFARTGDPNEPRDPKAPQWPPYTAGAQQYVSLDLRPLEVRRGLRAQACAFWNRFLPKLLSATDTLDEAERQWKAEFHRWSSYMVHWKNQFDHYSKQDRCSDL

In one experiment the target is Acetylcholinesterase (Homo sapiens) (UniProt P22303). As to the kind of experiment: Acetylcholinesterase (AChE) small molecule antagonists: enzyme-based qHTS assay (AID 1347397). Also: nearly all actives have a fitted effect of over 55% in size. The conditions noted are these: Potency: AChE enzyme activity inhibition; series mostly up to 115 µM; activity change, negative = inhibition: at the top concentration. The method, boiled down:
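Colorimetric DTNB read-out of thiocholine released from acetylthiocholine by recombinant human AChE (50 mU/mL as dispensed). Compounds were preincubated 30 min at RT before substrate/DTNB addition, with a 10 min RT reaction.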
`CC(C)(c1ccc(O)c(-c2ccccc2)c1)c1ccc(O)c(-c2ccccc2)c1`: the Potency was 17.8 µM (active). Turning to `Fc1ccc(Oc2ccnc3cc(Cl)cc(Cl)c23)cc1`, the “activity change, negative = inhibition” value was -1.57%. On to `COc1cc(C=O)cc2c1[C@H](COC(N)=O)[C@]1(OC(C)=O)ON2C[C@H]2[C@@H]1N2C(C)=O`, for which the “activity change, negative = inhibition” value was 0.194%. As to `O=c1ssc(Cl)c1Cl`, the “activity change, negative = inhibition” value was 2.74%.

As to `c1cc[c]([Sb]([c]2ccccc2)[c]2ccccc2)cc1`, the “activity change, negative = inhibition” value is 0.545%. On to `C[C@]12CC[C@@H]3c4ccc(OC(=O)N(CCCl)CCCl)cc4CC[C@H]3[C@@H]1CC[C@@H]2O`, for which the “activity change, negative = inhibition” value was 2.02% [at 53 µM]. On the same count and under the same terms, the result for `C=CC(=O)OCCCCOC(=O)C=C` reads -0.245%; that for `O=[N+]([O-])c1cc(Cl)ccc1Cl`, 1.77%. Still for that read-out and setting: the same measure for `ClCc1ccccc1CCl`: 0.136%; for `NC(=O)CCl`: 0%. On the same count and under the same terms, the result for `CC1(c2ccc(Oc3ccccc3)cc2)OC(=O)N(Nc2ccccc2)C1=O` (configuration not stated) reads 0.486%; that for `COC(=O)N(C(=O)N1COC2(C(=O)OC)Cc3cc(Cl)ccc3C2=N1)c1ccc(OC(F)(F)F)cc1` (configuration not stated), -1.37% [at 53 µM]. With `Cc1c(Cl)c(=O)oc2cc(OP(=O)(OCCCl)OCCCl)ccc12`, the Potency was 0.246 µM (active). Regarding `O=C1NCN(c2ccccc2)C12CCN(CC1COc3ccccc3O1)CC2` (configuration not stated), the “activity change, negative = inhibition” value is 3.33% [at 53 µM]. On to `CCC(C)(C)C(=O)OC1=C(c2ccc(Cl)cc2Cl)C(=O)OC12CCCCC2`, for which the “activity change, negative = inhibition” value was -1.57%. On to `C[C@H]1O[C@@H](O[C@H]2[C@@H](O)C[C@H](O[C@H]3[C@@H](O)C[C@H](O[C@H]4CC[C@@]5(C)[C@H](CC[C@@H]6[C@@H]5CC[C@]5(C)[C@@H](C7=CC(=O)OC7)CC[C@]65O)C4)O[C@@H]3C)O[C@@H]2C)C[C@H](O)[C@@H]1O`, for which the Potency entry is “inactive”. As to `CCC(C)c1cc(C(C)(C)C)cc(-n2nc3ccccc3n2)c1O` (configuration not stated), the “activity change, negative = inhibition” value is -6.13% [at 53 µM]. Consider `CC(C)OC(=S)S`, for which the “activity change, negative = inhibition” value was 1.28%. On the same count and under the same terms, the same measure for `CCCCN(CCCC)C(=S)[S-].CCCCN(CCCC)C(=S)[S-].[Zn+2]`: -8.91%. As to `Oc1ccc(C2(c3ccc(O)cc3)c3ccccc3-c3ccccc32)cc1`, the Potency is 39.9 µM (active). Consider `O=C(Nc1ccc2[nH]ccc2c1)c1cc2cc(F)ccc2n1Cc1cccc(F)c1`, for which the “activity change, negative = inhibition” value was 0.13%.

As for `CCc1ccccc1C`, the “activity change, negative = inhibition” value was 0.273%.

Consider `Nc1ccccc1C(=O)OC/C=C/c1ccccc1`, for which the “activity change, negative = inhibition” value is -3.41%. Same read-out and setting: the result for `COc1ccc(OC)c(CC(C)N)c1` (configuration not stated) reads 0.944%; that for `CC(Cl)CN(C)C` (configuration not stated), 2.18%. On to `CCCCCCCCCCCCCC[P+](CCCCCC)(CCCCCC)CCCCCC` (tested in a mixture with another compound), for which the Potency is 20 µM (active). Still for that read-out and setting: the result for `CCCCCCCCCCCCCCCCCCn1cc[n+](C)c1` reads 28.1 µM (active).

Take `c1ccc2cc3c(cc2c1)-c1cccc2cccc-3c12`: the “activity change, negative = inhibition” value was -1.09%. On the same count and under the same terms, the same measure for `[CH3][Hg][Cl]`: -0.13%. For `C=CC(=O)OCC(COC(=O)C=C)(COC(=O)C=C)COC(=O)C=C`, the “activity change, negative = inhibition” value is -0.345%. Same read-out and setting: the result for `COC[C@H](C)N(C(=O)CCl)c1c(C)csc1C` reads 0%.

A further experiment has the same target. As to the kind of experiment: Acetylcholinesterase (AChE) small molecule antagonists: fluorescence cell-based qHTS assay (AID 1347398). Also: nearly all actives have a fitted effect of over 50% in size. Particulars: SH-SY5Y cells; Potency: AChE activity; series mostly up to 115 µM; activity change, negative = inhibition: at the top concentration. The method, boiled down: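 SH-SY5Y, 2,000 cells/well, attached overnight; cmpd 30 min 37 C; acetylthiocholine/Thiolite Green cocktail 40 min RT; fluorescence Ex/Em 490/520 nm.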
(In general: qHTS replaces the single test concentration by a dilution series.)
Turning to `CC(C)(c1ccc(O)c(-c2ccccc2)c1)c1ccc(O)c(-c2ccccc2)c1`, the “activity change, negative = inhibition” value is -1.22%. Still for that read-out and setting: the same measure for `Fc1ccc(Oc2ccnc3cc(Cl)cc(Cl)c23)cc1`: -15%. Still for that read-out and setting: the same measure for `N#CCCC(Br)(C#N)CBr` (configuration not stated): -14.1%; for `COc1cc(C=O)cc2c1[C@H](COC(N)=O)[C@]1(OC(C)=O)ON2C[C@H]2[C@@H]1N2C(C)=O`: -0.628%.

For the compound `c1cc[c]([Sb]([c]2ccccc2)[c]2ccccc2)cc1`, the “activity change, negative = inhibition” value was 12.4%.

`C[C@]12CC[C@@H]3c4ccc(OC(=O)N(CCCl)CCCl)cc4CC[C@H]3[C@@H]1CC[C@@H]2O`: the “activity change, negative = inhibition” value was 16.2% [at 53.7 µM]. On to `C=CC(=O)OCCCCOC(=O)C=C`, for which the “activity change, negative = inhibition” value was 0.169%.

For the compound `O=[N+]([O-])c1cc(Cl)ccc1Cl`, the “activity change, negative = inhibition” value was 0.542%. Still for that read-out and setting: the result for `ClCc1ccccc1CCl` reads 3.94%. Same read-out and setting: the same measure for `NC(=O)CCl`: 7.36%; for `CC1(c2ccc(Oc3ccccc3)cc2)OC(=O)N(Nc2ccccc2)C1=O` (configuration not stated): 1.26%. Same read-out and setting: the same measure for `COC(=O)N(C(=O)N1COC2(C(=O)OC)Cc3cc(Cl)ccc3C2=N1)c1ccc(OC(F)(F)F)cc1` (configuration not stated): -9.09% [at 53.7 µM].

On to `Cc1c(Cl)c(=O)oc2cc(OP(=O)(OCCCl)OCCCl)ccc12`, for which the Potency is 0.275 µM (active). For `O=C1NCN(c2ccccc2)C12CCN(CC1COc3ccccc3O1)CC2` (configuration not stated), the “activity change, negative = inhibition” value was 2.95% [at 53.7 µM]. On the same count and under the same terms, the same measure for `CCC(C)(C)C(=O)OC1=C(c2ccc(Cl)cc2Cl)C(=O)OC12CCCCC2`: -9.94%; for `C[C@H]1O[C@@H](O[C@H]2[C@@H](O)C[C@H](O[C@H]3[C@@H](O)C[C@H](O[C@H]4CC[C@@]5(C)[C@H](CC[C@@H]6[C@@H]5CC[C@]5(C)[C@@H](C7=CC(=O)OC7)CC[C@]65O)C4)O[C@@H]3C)O[C@@H]2C)C[C@H](O)[C@@H]1O`: -4.4% [at 53.7 µM]. Same read-out and setting: the same measure for `Oc1ccc(C(=C(Cl)Cl)c2ccc(O)cc2)cc1`: -7.78%. On the same count and under the same terms, the same measure for `CC(C)OC(=S)S`: 15.8%; for `CCCCN(CCCC)C(=S)[S-].CCCCN(CCCC)C(=S)[S-].[Zn+2]`: 0.585%; for `Oc1ccc(C2(c3ccc(O)cc3)c3ccccc3-c3ccccc32)cc1`: -15.5%. For `Nc1ccccc1C(=O)OC/C=C/c1ccccc1`, the “activity change, negative = inhibition” value was -2.42%. In the case of `COc1ccc(OC)c(CC(C)N)c1` (configuration not stated), the “activity change, negative = inhibition” value is 12.4%. The same measure, in the same setting: the same measure for `CC(Cl)CN(C)C` (configuration not stated): 3.11%; for `c1ccc2cc3c(cc2c1)-c1cccc2cccc-3c12`: 0.671%.

With `CN(C)S(=O)(=O)N(SC(F)(Cl)Cl)c1ccccc1`, the Potency is 35.6 µM (active). Regarding `C=CC(=O)OCC(COC(=O)C=C)(COC(=O)C=C)COC(=O)C=C`, the “activity change, negative = inhibition” value was -6.33%.

The record behind these values is PubChem BioAssay (Tox21).
